According to PubChem BioAssay AID1220 (Sanford-Burnham Center for Chemical Genomics, 2008):
Among all 190,000 compounds or so, about 1,300 (0.68%) were called active. The sample as a whole holds a higher share of actives than the screen did. Values without a mark were called inactive. No stated cut-off is given here; in the data, active means inhibition above about 50%; inactive means the rest.

Biological target: Mannose-6-phosphate isomerase (Homo sapiens) (UniProt P34949)
Assay: human PMI inhibitors, high substrate, primary screen, biochemical, fluorescence intensity, high mannose 6-phosphate (AID 1220)
Conditions: recombinant PMI enzyme, coupled fluorescence intensity; at 20 µM; hits give high values

Sequence of Mannose-6-phosphate isomerase (Homo sapiens) (P34949 whole entry, looked up): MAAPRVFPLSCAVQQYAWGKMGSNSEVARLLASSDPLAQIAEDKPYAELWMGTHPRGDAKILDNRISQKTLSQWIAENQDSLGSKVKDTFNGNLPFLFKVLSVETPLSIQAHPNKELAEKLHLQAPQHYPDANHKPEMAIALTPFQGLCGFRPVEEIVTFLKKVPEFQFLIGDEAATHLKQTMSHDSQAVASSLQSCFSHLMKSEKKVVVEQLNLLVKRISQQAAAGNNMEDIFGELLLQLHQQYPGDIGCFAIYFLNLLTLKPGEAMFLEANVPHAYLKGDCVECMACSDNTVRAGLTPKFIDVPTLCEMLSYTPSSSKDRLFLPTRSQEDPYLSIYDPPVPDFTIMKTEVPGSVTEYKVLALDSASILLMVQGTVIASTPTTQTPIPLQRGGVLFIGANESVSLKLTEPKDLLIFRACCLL

Row | Compound | inhibition
1 | CCOc1cc(N2CCOCC2)c(OCC)cc1NC(=O)COC(=O)c1ccccc1C | 11.5%
2 | Nc1nc(F)cc(NCc2ccccc2)n1 | 10.5%
3 | CO[C@H]1C=CO[C@@]2(C)Oc3c(C)c(O)c4c(O)c(c(C=NN5CCN(C)CC5)c(O)c4c3C2=O)NC(=O)C(C)=CC=C[C@H](C)[C@H](O)[C@@H](C)[C@@H](O)[C@@H](C)[C@H](OC(C)=O)[C@@H]1C | 42.7%
4 | Cc1ccc2nsnc2c1S(=O)(=O)Nc1cccc2nsnc12 | 50.1% (active)
5 | COc1ccc(CN2CCN(c3ccccn3)CC2)c(OC)c1 | -6.3%
6 | O=C1CCCC2=C1C(c1ccccc1)CC(=O)N2c1ccc(F)cc1F (configuration not stated) | 5.4%
7 | COc1ccc(S(=O)(=O)CCC(=O)N2CCN(c3ccc(F)cc3)CC2)cc1 | -1.5%
8 | CCn1cc(S(=O)(=O)CC(=O)Nc2ccc(C)cc2)c2ccccc21 | -0.5%
9 | CC(C)OC(=O)CSc1nnc2c(n1)[nH]c1ccc(F)cc12 | -5.2%
10 | CC(C)C(=O)NC(c1ccccc1)c1cc([N+](=O)[O-])c2cccnc2c1O (configuration not stated) | 60.9% (active)
11 | CCOC(=O)c1cn2ccc(C)cc2n1 | 10%
12 | CCn1c(SCC(=O)N/N=C/C=C/c2ccco2)nnc1-c1ccccc1 | -8.3%
13 | Oc1ccccc1C1=NCCNC(C(F)(F)F)=C1 | -3.4%
14 | CNCc1ccccc1Sc1cc(O)ccc1O | 41.3%
15 | Cc1cc(=O)[nH]c(N/N=C/c2ccc([N+](=O)[O-])cc2)n1 | -4.6%
16 | COC(=O)c1cc(=O)n(Cc2cccs2)c(=Nc2ccc(F)cc2)s1 | -2%
17 | CN1C(=O)c2ccccc2N(C)C1c1cccs1 (configuration not stated) | 10%
18 | CSc1ccc(C#N)cc1NC(=O)c1ccccc1C | -2.5%
19 | CN(CCC#N)C(=O)COc1ccc(Br)cc1Cl | -5.3%
20 | CCN(CC)C(=S)NC(=O)c1ccc(Cl)cc1Cl | 0.2%
21 | CCSc1nnc(NC(=O)CCc2ccc(OC)cc2)s1 | 8.9%
22 | CCOc1c(O)ccc(C2NC(=O)N(C)C(C)=C2C(=O)OC)c1[N+](=O)[O-] (configuration not stated) | 60.2% (active)
23 | CCCCNC(=O)CCC(=O)Nc1ccc2nc(N3CCN(C)CC3)cc(C)c2c1 | 12%
24 | COc1ccc(CNC(=S)Nc2cccc(C)c2)cc1 | 7.5%
25 | COc1cc(OC)cc(-c2nnc(SCc3c(F)cccc3Cl)o2)c1 | 8.3%

Row | Compound | inhibition
26 | Cc1nnc(SCc2nnc(-c3cccs3)o2)n1Cc1ccccc1 | -7.3%
27 | COc1cc(/C=C/C(=O)Nc2cc(S(=O)(=O)N3CCOCC3)ccc2N2CCCC2)cc(OC)c1OC | 19.5%
28 | O=C1C(=Cc2ccco2)C(=O)c2ccccc21 | -11.7%
29 | O=[N+]([O-])c1ccc(O)c(N=Cc2sc3ccccc3c2O)c1 | 25.4%
30 | CCOc1cc(N2CCOCC2)c(OCC)cc1NC(=O)Cc1cccc(OC)c1 | 8.1%
31 | CCCCCNCc1cccn1C | -9.2%
32 | CCN(CC)c1ccc(C=Nc2ccccc2C)c(O)c1 | 66.6% (active)
33 | COc1ccc(/C=N/NC(=O)Cn2c(Cc3ccc(OC)c(OC)c3)nc3ccccc32)cc1OC | 5.5%
34 | O=C(Nc1c(F)cc(F)cc1Br)C1CCCO1 (configuration not stated) | 15.5%
35 | CC(=O)NC1(C(F)(F)F)NC(=O)N(c2ccc(F)cc2)C1=O (configuration not stated) | -10.2%
36 | Cc1ccc(Nc2nc3ccccc3c(=O)[nH]2)cc1C | -5%
37 | O=C(O)CSc1nnc(-c2ccncc2)n1CCc1ccccc1 | -5.1%
38 | Cc1cc(NC(=O)COc2cccc3cccnc23)no1 | 51.1% (active)
39 | O=C(c1ccc(S(=O)(=O)c2ccccc2)cc1)N1CCc2ccccc2C1 | 60.2% (active)
40 | COc1ccc(Br)cc1C1CC(=O)N2CN(C)CSC2=C1C#N (configuration not stated) | 51.8% (active)
41 | COc1cc(CN2CCC(C(=O)N3CCN(c4ccccc4F)CC3)CC2)cc(OC)c1OC | 9.1%
42 | CC(=O)c1ccc(NC(=S)N2CCN(c3cccc(Cl)c3)CC2)cc1 | -8.9%
43 | Cc1c(Nc2ncnc3nc[nH]c23)c(=O)n(-c2ccccc2)n1C | 1.1%
44 | Cc1cc(/C=C2\NC(=O)N(Cc3ccc(Cl)cc3)C2=O)c(C)n1C | -58.7%
45 | CC(=O)Nc1ccc(NS(=O)(=O)Cc2ccccc2)cc1 | 3.4%
46 | Cc1ccc(C2CC(=O)N3CN(c4ccc(Br)cc4)CSC3=C2C#N)o1 (configuration not stated) | -40.7%
47 | O=C(COc1ccc2ccccc2c1)Nc1ccc2c3c(cccc13)CC2 | -1.8%
48 | Cc1ccc(S(=O)(=O)/N=C2/C=C(Sc3ncn[nH]3)C(=O)c3ccccc32)c(C)c1 | 92.7% (active)
49 | O=C(CSc1nnc(-c2ccco2)o1)NC1CCCCCC1 | -4.7%
50 | COc1ccccc1N1CCN(c2cnccn2)CC1 | 5.8%

Row | Compound | inhibition
51 | O=S(=O)(Nc1nc2ccccc2nc1Cl)c1ccc(Cl)cc1 | -2.7%
52 | COC(=O)c1cccc(NC(=O)c2cccs2)c1C | 10.7%
53 | CCOC(=O)N1CCC(NS(=O)(=O)c2ccc3c(c2)CCN3C(C)=O)CC1 | 2.5%
54 | CN1C(=O)c2cccc3c(S(=O)(=O)NCc4ccco4)ccc1c23 | 1.8%
55 | O=C(Nc1ccccc1)C1=C[C@H](c2ccccc2)C[C@H](OCc2ccc(CO)cc2)O1 | 8.7%
56 | CCCC(=O)c1ccc(N2CCN(S(=O)(=O)c3ccccc3)CC2)c(F)c1 | 9.7%
57 | Cc1[nH]c2ccccc2c1CCNC(=O)c1ccc2c(c1[N+](=O)[O-])C(=O)c1ccccc1C2=O | 53.9% (active)
58 | COc1ccc([N+](=O)[O-])cc1NC(=O)CC(c1ccccc1)c1ccccc1 | 7.4%
59 | CCOc1c(Cl)cc(CNc2ccc(S(N)(=O)=O)cc2)cc1OC | -2%
60 | O=C1CN(C(=O)c2ccccc2)c2ccccc2N1 | 6.5%
61 | CCN(CC)c1ccc(NS(=O)(=O)c2ccc3c(c2)oc(=O)n3C)c(C)c1 | 23.7%
62 | CCOC(=O)Nc1sc2c(c1C(N)=O)CCC(C)C2 (configuration not stated) | -7.3%
63 | CCn1c(COc2ccccc2)nnc1SCC(=O)Nc1cc(C)ccc1OC | 8.3%
64 | O=C(CSc1ccc(C(F)(F)F)cc1[N+](=O)[O-])Nc1ccc2ccccc2c1 | 10.8%
65 | O=C(CCN1CCOCC1)c1ccc(Cl)cc1 | 26.3%
66 | O=C(O)C1CCC(Cn2c(SCc3cc(=O)n4cc(Br)ccc4n3)nc3ccsc3c2=O)CC1 (configuration not stated) | 5.7%
67 | CN(C)S(=O)(=O)c1ccc(NC(=O)N2CCOCC2)cc1 | -1.8%
68 | Cc1ccc(-c2ccc(=O)n(CC(=O)NCCN3CCCCC3C)n2)cc1 (configuration not stated) | 60.7% (active)
69 | Cc1ccc2cc(CCNC(=O)Cc3cccs3)c(=O)[nH]c2c1 | -0.6%
70 | CCCCNC(=O)c1onc(CSc2ccccc2F)c1C(=O)O | -0.1%
71 | O=C(CSc1nc2ccccc2n1CC(=O)N1CCCC1)NCc1ccc2c(c1)OCO2 | -0.8%
72 | O=C1C(Cl)=C(NCC2CCCO2)C(=O)N1c1ccccc1 (configuration not stated) | 2.7%
73 | CN(c1ccccc1)S(=O)(=O)c1cccc(C(=O)OCC(=O)NCCCN2CCCC2=O)c1 | -7.4%
74 | Cc1ccc(C)n1-c1ccc(N(C)C)cc1 | 66.1% (active)
75 | Cc1cc(NC(=O)COC(=O)c2ccco2)no1 | -0.8%

Row | Compound | inhibition
76 | COc1ccc2c(c1)CC/C(=C/c1ccncc1)C2=O | 11.5%
77 | COc1cccc(-c2nn3c(-c4cc(C)[nH]n4)nnc3s2)c1 | -5.7%
78 | Cc1ccc(NC(=O)c2ccc(-n3cccn3)nc2)cc1 | 51.4% (active)
79 | COc1ccc(N=Cc2sc(O)c3ccccc23)cc1 | 8.8%
80 | CCCS(=O)(=O)c1cn2cccc(N)c2c1S(=O)(=O)CCC | 4%
81 | CNc1cccc2c1C(=O)c1ccccc1C2=O | 24.4%
82 | O=C(Nc1cccc2nsnc12)c1ccc(-c2cccc(Cl)c2)o1 | 50.2% (active)
83 | Cc1cc(C)c(S(=O)(=O)Nc2cccc3nsnc23)c(C)c1 | 19.4%
84 | C=CCOc1ccc(C=Nc2ccc(OC)cc2)c(O)c1 | 49%
85 | Cc1cc(=O)oc(C)c1C(=O)OCC(=O)c1ccc2ccccc2c1 | -11.8%
86 | Cc1cc(=O)n2ccccc2c1C#N | 3.5%
87 | COc1ccc(OCC(=O)N/N=C/c2ccsc2)cc1 | 17.2%
88 | COc1ccccc1N1CCN(C(=S)Nc2ccc3nc(N4CCOCC4)cc(C)c3c2)CC1 | 62.5% (active)
89 | COc1ccc(CC2(CO)CCN(Cc3cccc(OC)c3OC)CC2)cc1 | 6.7%
90 | O=c1c2cc(NC(=S)NCc3cccnc3)ccc2nc2n1CCCCC2 | 1.2%
91 | Cc1cc(NC(=O)CSc2nnc(C3CC3)n2-c2ccccc2)no1 | -7.9%
92 | CCN(CC)c1ccc(/C=N/Nc2ccccc2)c(O)c1 | -21.9%
93 | CCCn1c(/N=C/c2cc(OC)ccc2O)nc2ccccc21 | 13.5%
94 | CCOc1ccc(N=C(C)c2ccccc2O)cc1 | 55.9% (active)
95 | Nc1ccc(N2CCOCC2)c2nonc12 | 57% (active)
96 | COCCNC(=O)C1CCCN(c2nn3c(=O)cc(C)nc3s2)C1 (configuration not stated) | 7.2%
97 | O=c1cc(Nc2ccc3c(c2)OCCO3)[nH]c(=O)n1-c1ccc(Br)cc1 | 57.5% (active)
